Test results taken from the supplement of paper PMC10849652.
Of roughly 8,800 targets only a part is listed; those with a hit were picked by preference. About 0.5% of all pairs of compound and target were hits.

What was measured:
Experiment in all cases: log2 fold change, soluble protein after heating vs DMSO (PISA); higher = thermal stabilisation; K562 lysate, 10 uM; active = over 0.2 and 3.5 SD of the protein, either way, in both replicates (recomputed)
[1] = compound: CN1CC[C@H](c2c(O)cc(O)c3c(=O)cc(-c4ccccc4Cl)oc23)[C@H](O)C1 [alvocidib]
How it was run: (§1)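 Following dounce homogenisation of K562 pellets in PBS pH 7.4 with 1 mM MgCl2, crude extract at 1 mg/mL protein was incubated for 30 min with 10 μM compound. Aliquots were then heated for 3 min over 48°C-58°C and pooled, NP-40 was added to 0.5% at 4°C, and soluble protein was recovered as the supernatant at 21,000xg for 90 min. Channel-sum-equalised TMTpro 16plex LC-MS/MS quantified this protein. Each value, from duplicates, is a log-two fold change in thermal stability relative to solvent controls.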

[2] = compound: CN1CCc2c(c3ccccc3n2Cc2ccc(C(=O)NO)cc2)C1 [Tubastatin A]
How it was run: as §1

[3] = compound: CNC(=O)C1=CC=CC=C1NC2=NC(=NC=C2Cl)NC3=C(C=C(C=C3)N4CCOCC4)OC
How it was run: as §1

[4] = compound: CNC(=O)c1ccc(Nc2ncc(C(F)(F)F)c(NCc3nccnc3N(C)S(C)(=O)=O)n2)cc1 [defactinib]
How it was run: as §1

[5] = compound: CNc1nc(-c2ccc3c(N)n[nH]c3c2)cc(N2C[C@@H](C(=O)NC3CCCCC3)CC[C@H]2C)n1
How it was run: as §1

[6] = compound: COC(=O)N[C@@H](C)CNc1nccc(-c2cn(C(C)C)nc2-c2cc(Cl)cc(NS(C)(=O)=O)c2F)n1 [encorafenib]
How it was run: as §1

[7] = compound: COC(=O)[C@H](CCSC)NC(=O)C1=C(C=C(C=C1)NC[C@H](CS)N)C2=CC=CC=C2
How it was run: as §1

[8] = compound: COc1cc(Nc2ncc3c(n2)-c2ccc(Cl)cc2C(c2c(F)cccc2OC)=NC3)ccc1C(=O)O [alisertib]
How it was run: as §1

[9] = compound: COc1cc2nc(-c3cc(F)ccc3O)nc(N[C@@H]3CNC[C@H]3C(C)(C)O)c2cc1OC
How it was run: as §1

[10] = compound: COc1cc2ncnc(Nc3ccc(F)c(Cl)c3)c2cc1OCCCN1CCOCC1 [gefitinib]
How it was run: as §1

[11] = compound: CS(=O)(=O)CCNCc1ccc(-c2ccc3ncnc(Nc4ccc(OCc5cccc(F)c5)c(Cl)c4)c3c2)o1 [lapatinib]
How it was run: as §1

[12] = compound: CS(=O)(=O)N1CCN(Cc2cc3nc(-c4cccc5[nH]ncc45)nc(N4CCOCC4)c3s2)CC1 [pictilisib]
How it was run: as §1

[13] = compound: C[C@@H](Oc1cc(-c2cnn(C3CCNCC3)c2)cnc1N)c1c(Cl)ccc(F)c1Cl [crizotinib]
How it was run: as §1

[14] = compound: C[C@H](C1=CC=C(C=C1)C(=O)NC2=C3C=CNC3=NC=C2)N
How it was run: as §1

[15] = compound: C[C@H](Nc1ncnc2nc[nH]c12)c1cc2cccc(Cl)c2c(=O)n1-c1ccccc1 [duvelisib]
How it was run: as §1

[16] = compound: Cc1cc(Nc2cc(CN3CCOCC3)c3nc(C)c(Cc4ccc(Cl)cc4F)n3n2)n[nH]1 [gandotinib]
How it was run: as §1

[17] = compound: Cc1cc(Nc2cc(N3CCN(C)CC3)nc(Sc3ccc(NC(=O)C4CC4)cc3)n2)n[nH]1 [tozasertib]
How it was run: as §1

[18] = compound: Cc1ccc(-n2nc(C(C)(C)C)cc2NC(=O)Nc2ccc(OCCN3CCOCC3)c3ccccc23)cc1 [doramapimod]
How it was run: as §1

[19] = compound: Cc1ccc(NC(=O)c2ccc(CN3CC[C@H](N(C)C)C3)c(C(F)(F)F)c2)cc1Nc1nccc(-c2cncnc2)n1 [bafetinib]
How it was run: as §1

[20] = compound: Cc1cccc(CC(=O)N2CCc3c2ccc(-c2cn(C)c4ncnc(N)c24)c3F)n1
How it was run: as §1

Measured: log2 fold change

SHC1 isoform 6 (UniProt P29353)
Chain of UniProt P29353 (P29353 whole entry, looked up): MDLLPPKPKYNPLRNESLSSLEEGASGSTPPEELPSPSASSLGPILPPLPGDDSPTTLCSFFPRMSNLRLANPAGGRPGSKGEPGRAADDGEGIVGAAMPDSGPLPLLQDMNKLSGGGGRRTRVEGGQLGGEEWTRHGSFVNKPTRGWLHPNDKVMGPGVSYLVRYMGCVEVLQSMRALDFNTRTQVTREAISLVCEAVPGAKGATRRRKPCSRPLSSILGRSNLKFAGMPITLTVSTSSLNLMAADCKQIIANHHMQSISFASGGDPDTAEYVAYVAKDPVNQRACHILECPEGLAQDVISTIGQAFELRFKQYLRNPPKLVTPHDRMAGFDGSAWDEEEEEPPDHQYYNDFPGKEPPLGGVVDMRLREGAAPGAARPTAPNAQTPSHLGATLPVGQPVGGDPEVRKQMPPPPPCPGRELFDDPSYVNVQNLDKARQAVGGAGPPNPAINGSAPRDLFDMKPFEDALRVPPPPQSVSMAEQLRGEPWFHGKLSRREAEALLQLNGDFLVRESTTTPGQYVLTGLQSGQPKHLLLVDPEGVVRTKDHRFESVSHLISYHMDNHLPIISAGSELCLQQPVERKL
inactive: [1] 0.186 | [2] 0.035 | [3] 0.001 | [4] -0.031 | [5] 0.086 | [6] 0.15 | [7] -0.078 | [8] -0.008 | [9] -0.014 | [10] -0.035 | [11] 0.019 | [12] -0.057 | [13] 0.001 | [15] 0.005 | [16] -0.106 | [17] 0.005 | [18] 0.065 | [19] -0.034 | [20] -0.175
active: [14] 0.577

SLC12A6 (UniProt Q9UHW9)
inactive: [1] -0.03 | [2] 0.03 | [3] 0.065 | [4] 0.006 | [5] -0.038 | [6] 0.034 | [7] -0.021 | [8] -0.006 | [9] 0.004 | [10] 0.093 | [11] 0.037 | [12] -0.046 | [13] -0.025 | [14] 0.008 | [15] 0.015 | [16] -0.028 | [17] -0.002 | [18] 0.027 | [19] -0.011 | [20] 0.034

SH3GL3 isoform 3 (UniProt Q99963)
Chain of UniProt Q99963 (Q99963 whole entry, looked up): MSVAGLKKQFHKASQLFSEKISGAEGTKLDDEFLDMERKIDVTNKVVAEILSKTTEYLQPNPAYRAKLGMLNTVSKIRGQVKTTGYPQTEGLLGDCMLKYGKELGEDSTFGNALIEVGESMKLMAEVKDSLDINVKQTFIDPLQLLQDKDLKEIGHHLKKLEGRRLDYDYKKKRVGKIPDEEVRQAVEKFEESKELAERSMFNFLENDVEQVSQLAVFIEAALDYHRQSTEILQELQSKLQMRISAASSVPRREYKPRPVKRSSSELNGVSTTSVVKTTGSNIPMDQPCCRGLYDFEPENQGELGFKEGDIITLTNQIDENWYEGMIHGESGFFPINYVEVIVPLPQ
active: [14] -0.548 | [20] 0.446
inactive: [1] -0.263 | [2] -0.14 | [3] 0.024 | [4] -0.063 | [5] 0.15 | [6] 0.072 | [7] -0.041 | [8] -0.076 | [9] 0.09 | [10] 0.041 | [11] -0.07 | [12] -0.087 | [13] -0.04 | [15] -0.005 | [16] 0.326 | [17] 0.028 | [18] 0.016 | [19] -0.147

SRP54 (UniProt P61011)
inactive: [1] -0.023 | [2] 0.01 | [3] -0.011 | [4] 0.035 | [5] 0.023 | [6] 0.067 | [7] 0.011 | [8] 0.055 | [9] 0.043 | [10] -0.025 | [11] 0.021 | [12] -0.021 | [13] 0.019 | [14] -0.035 | [15] -0.024 | [16] 0.039 | [17] -0.004 | [18] 0.041 | [19] -0.029 | [20] 0.04

SMARCAD1 isoform 2 (UniProt Q9H4L7)
Chain of UniProt Q9H4L7 (Q9H4L7 whole entry, looked up): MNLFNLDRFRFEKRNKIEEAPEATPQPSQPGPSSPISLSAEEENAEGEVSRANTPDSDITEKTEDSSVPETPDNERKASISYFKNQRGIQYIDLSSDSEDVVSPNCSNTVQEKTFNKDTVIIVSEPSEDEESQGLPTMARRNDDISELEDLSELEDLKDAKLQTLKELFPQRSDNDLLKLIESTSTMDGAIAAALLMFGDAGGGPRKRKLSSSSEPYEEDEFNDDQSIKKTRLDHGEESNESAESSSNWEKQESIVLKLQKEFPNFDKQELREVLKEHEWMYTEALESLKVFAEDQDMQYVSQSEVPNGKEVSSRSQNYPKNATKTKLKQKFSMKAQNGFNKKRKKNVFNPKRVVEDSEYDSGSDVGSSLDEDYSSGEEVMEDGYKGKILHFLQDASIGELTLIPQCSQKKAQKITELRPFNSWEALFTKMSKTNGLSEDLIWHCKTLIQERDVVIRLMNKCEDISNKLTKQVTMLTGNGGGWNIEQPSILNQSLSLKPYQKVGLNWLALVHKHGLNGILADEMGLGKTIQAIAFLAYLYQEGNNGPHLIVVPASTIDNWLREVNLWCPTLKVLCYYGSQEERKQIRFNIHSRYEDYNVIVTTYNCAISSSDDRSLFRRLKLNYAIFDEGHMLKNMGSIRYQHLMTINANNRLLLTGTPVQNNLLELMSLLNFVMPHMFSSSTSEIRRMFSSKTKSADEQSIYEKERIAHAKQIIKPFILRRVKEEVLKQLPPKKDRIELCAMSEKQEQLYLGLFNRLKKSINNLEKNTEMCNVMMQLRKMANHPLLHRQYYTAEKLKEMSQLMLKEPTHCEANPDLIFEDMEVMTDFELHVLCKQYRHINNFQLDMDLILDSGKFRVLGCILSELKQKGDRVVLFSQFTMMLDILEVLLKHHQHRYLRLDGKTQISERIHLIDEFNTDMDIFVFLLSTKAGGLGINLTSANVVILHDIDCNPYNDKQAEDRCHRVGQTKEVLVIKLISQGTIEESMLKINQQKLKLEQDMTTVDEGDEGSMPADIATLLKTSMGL
inactive: [1] -0.007 | [2] -0.13 | [3] 0.037 | [4] 0.03 | [5] 0.003 | [6] 0.029 | [7] 0.052 | [8] -0.018 | [9] 0.004 | [10] 0.028 | [11] -0.005 | [12] -0.015 | [13] -0.073 | [14] -0.019 | [15] -0.013 | [16] -0.044 | [17] 0.018 | [18] 0.003 | [19] -0.045 | [20] 0.008

SMC6 (UniProt Q96SB8)
Chain of UniProt Q96SB8 (Q96SB8 whole entry, looked up): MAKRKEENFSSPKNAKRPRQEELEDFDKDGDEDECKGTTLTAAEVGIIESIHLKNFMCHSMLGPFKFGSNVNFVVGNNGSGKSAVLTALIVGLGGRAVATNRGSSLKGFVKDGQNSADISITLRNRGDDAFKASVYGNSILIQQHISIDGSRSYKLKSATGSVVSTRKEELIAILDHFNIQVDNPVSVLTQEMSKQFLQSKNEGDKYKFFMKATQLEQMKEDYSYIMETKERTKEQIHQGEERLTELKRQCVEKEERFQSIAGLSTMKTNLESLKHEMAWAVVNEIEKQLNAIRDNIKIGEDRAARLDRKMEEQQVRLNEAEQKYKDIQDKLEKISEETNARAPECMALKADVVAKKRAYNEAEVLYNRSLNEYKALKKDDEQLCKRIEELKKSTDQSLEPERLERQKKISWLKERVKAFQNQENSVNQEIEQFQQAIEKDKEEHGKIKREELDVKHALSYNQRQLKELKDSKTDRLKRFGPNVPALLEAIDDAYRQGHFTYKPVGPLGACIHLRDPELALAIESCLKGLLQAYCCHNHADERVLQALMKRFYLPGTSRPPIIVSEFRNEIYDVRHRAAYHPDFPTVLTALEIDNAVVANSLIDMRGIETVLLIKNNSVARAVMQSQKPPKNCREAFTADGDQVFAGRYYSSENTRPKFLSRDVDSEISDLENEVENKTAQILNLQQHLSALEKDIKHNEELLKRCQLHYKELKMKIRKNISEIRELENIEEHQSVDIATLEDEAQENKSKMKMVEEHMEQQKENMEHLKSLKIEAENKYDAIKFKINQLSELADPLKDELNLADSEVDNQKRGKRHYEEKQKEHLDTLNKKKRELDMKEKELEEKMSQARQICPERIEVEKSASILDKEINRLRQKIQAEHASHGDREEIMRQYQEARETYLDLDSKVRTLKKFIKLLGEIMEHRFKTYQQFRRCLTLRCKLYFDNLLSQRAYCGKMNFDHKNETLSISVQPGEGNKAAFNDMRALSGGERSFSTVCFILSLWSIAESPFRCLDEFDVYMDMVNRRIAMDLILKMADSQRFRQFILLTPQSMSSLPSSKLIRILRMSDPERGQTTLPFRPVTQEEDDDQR
inactive: [1] -0.017 | [2] -0.087 | [3] 0.049 | [4] -0.003 | [5] -0.004 | [6] -0.02 | [7] 0.045 | [8] -0.018 | [9] -0.013 | [10] 0.007 | [11] -0.051 | [12] -0.06 | [13] -0.026 | [14] -0.039 | [15] 0.034 | [16] -0.002 | [17] 0.004 | [18] -0.011 | [19] 0.007 | [20] 0.029

SLC40A1 (UniProt Q9NP59)
inactive: [1] 0.002 | [2] 0.145 | [3] -0.05 | [4] 0.087 | [5] -0.029 | [6] 0.013 | [7] -0.072 | [8] 0.018 | [9] 0.039 | [10] -0.01 | [11] -0.019 | [13] 0.111 | [14] -0.164 | [15] 0.099 | [16] 0.054 | [17] -0.035 | [18] -0.056 | [20] 0.018

SMARCA4 isoform 4 (UniProt P51532)
inactive: [1] 0.078 | [2] 0.106 | [3] -0.008 | [5] 0.024 | [6] -0.315 | [7] 0.04 | [8] -0.046 | [9] -0.038 | [10] -0.116 | [11] -0.072 | [13] 0 | [14] 0.024 | [15] -0.068 | [16] -0.007 | [17] 0.136 | [18] -0.048 | [20] -0.012

SLC25A38 (UniProt Q96DW6)
Chain of UniProt Q96DW6 (Q96DW6 whole entry, looked up): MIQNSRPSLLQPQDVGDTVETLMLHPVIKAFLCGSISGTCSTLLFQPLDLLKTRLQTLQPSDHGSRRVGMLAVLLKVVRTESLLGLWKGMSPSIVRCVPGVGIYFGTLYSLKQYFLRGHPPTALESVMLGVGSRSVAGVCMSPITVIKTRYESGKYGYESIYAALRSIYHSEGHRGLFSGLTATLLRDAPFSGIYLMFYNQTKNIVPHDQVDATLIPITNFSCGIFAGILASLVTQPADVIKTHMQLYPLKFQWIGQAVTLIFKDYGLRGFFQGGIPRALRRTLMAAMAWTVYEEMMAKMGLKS
inactive: [1] -0.062 | [2] 0.014 | [3] -0.049 | [4] 0.074 | [5] 0.06 | [6] -0.038 | [7] 0.321 | [8] 0.044 | [9] 0.097 | [10] 0.094 | [11] -0.093 | [12] -0.026 | [13] -0.044 | [14] -0.072 | [15] 0.173 | [16] -0.055 | [18] -0.024 | [19] -0.025 | [20] 0.112
active: [17] 0.391

SNAP23 isoform 2 (UniProt O00161)
Chain of UniProt O00161 (O00161 whole entry, looked up): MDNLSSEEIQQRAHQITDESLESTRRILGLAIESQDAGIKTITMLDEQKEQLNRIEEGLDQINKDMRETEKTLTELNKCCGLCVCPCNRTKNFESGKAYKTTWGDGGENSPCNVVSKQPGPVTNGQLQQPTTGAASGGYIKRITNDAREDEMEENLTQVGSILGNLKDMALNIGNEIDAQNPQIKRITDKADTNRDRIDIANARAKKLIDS
inactive: [1] -0.323 | [2] -0.202 | [3] 0.029 | [4] -0.118 | [6] -0.295 | [7] 0.071 | [8] -0.15 | [9] -0.152 | [10] 0.016 | [11] 0.075 | [14] 0.188 | [16] -0.054 | [17] -0.185 | [20] -0.163

SLU7 (UniProt O95391)
Chain of UniProt O95391 (O95391 whole entry, looked up): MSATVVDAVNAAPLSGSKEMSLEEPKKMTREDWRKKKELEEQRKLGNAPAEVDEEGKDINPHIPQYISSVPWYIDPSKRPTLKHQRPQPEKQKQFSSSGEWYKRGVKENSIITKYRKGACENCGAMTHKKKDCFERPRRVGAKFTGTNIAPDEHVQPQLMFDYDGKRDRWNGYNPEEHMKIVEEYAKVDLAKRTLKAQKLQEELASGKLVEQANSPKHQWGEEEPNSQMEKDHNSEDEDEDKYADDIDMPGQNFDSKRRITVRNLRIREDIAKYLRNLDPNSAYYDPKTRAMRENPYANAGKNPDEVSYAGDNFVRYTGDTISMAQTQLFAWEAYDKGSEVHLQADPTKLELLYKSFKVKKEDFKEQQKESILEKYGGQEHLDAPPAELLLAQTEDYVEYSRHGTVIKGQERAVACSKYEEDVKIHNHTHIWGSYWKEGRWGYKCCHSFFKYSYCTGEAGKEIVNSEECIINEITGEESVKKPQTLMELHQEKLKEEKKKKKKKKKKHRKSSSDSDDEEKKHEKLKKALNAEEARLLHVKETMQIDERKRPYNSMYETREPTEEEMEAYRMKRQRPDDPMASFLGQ
active: [20] 0.367
inactive: [1] -0.086 | [2] -0.042 | [3] -0.065 | [4] 0.016 | [5] -0.006 | [6] 0.071 | [7] 0.021 | [8] 0.002 | [10] 0.026 | [12] 0.006 | [13] 0.054 | [14] -0.187 | [15] 0.06 | [16] 0.255 | [17] 0.028 | [18] -0.099 | [19] -0.267

SPPL2A (UniProt Q8TCT8)
Chain of UniProt Q8TCT8 (Q8TCT8 whole entry, looked up): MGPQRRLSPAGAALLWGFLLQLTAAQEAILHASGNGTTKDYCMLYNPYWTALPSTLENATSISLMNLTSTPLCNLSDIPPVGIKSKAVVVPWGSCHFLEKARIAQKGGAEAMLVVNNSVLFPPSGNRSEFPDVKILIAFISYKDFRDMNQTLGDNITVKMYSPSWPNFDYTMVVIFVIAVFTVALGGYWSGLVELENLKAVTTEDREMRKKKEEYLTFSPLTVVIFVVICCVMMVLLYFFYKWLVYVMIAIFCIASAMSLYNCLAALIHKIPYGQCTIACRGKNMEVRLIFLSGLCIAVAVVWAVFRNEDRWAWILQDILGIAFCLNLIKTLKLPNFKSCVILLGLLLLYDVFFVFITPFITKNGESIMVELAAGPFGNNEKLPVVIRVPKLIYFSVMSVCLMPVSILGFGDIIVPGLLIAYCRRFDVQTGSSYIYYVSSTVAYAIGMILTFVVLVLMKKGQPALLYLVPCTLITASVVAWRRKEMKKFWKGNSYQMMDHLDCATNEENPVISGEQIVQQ
inactive: [1] 0.013 | [2] 0.107 | [3] 0.103 | [4] -0.054 | [6] 0.124 | [7] -0.063 | [9] 0.099 | [11] -0.002 | [12] -0.059 | [13] -0.127 | [14] -0.302 | [16] -0.093 | [17] 0.082 | [18] -0.032 | [19] -0.127 | [20] 0.1
